The source of these data is PubChem BioAssay (Tox21).

Test [1] deals with thyroid hormone receptor (rat, GH3 cells). The test is described as follows: qHTS assay to identify small molecule agonists of the thyroid receptor (TR) signaling pathway (AID 743066; calls by dose curve). The note with it: GH3.TRE-Luc cells, TR agonist luciferase, 24 h; series mostly up to 83.9 µM. On the technique in general: qHTS replaces the single test concentration by a dilution series.
Test [2] has as its target Estrogen receptor (Homo sapiens) (UniProt P03372). The test is described as follows: qHTS assay to identify small molecule antagonists of the estrogen receptor alpha (ER-alpha) signaling pathway (AID 743069; active = well fitted curve in the direction sought with a large enough effect in the signal ratio in the repeat runs, not every such curve was filed as active; the % refers to the signal ratio). The note with it: HEK293 ER-alpha-UAS-bla, beta-lactamase ratio, antagonist mode; series mostly up to 69.4 µM. An outline of the steps:
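Reporter cells (ER-alpha-bla, HEK293 background) are conditioned overnight in stripped-serum medium (2% charcoal-stripped FBS). Compound and 17beta-estradiol exposure runs 18 hr at 37C, 5% CO2.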

Test [3] can be described thus: qHTS assay to identify small molecule antagonists of the estrogen receptor alpha (ER-alpha) signaling pathway - cell viability counter screen (AID 743074; calls by dose curve;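 also: HEK293 cells carrying ER-alpha-UAS-bla reporter stimulated with 17beta-estradiol; nearly all actives have a fitted effect of over 45% in size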). The note with it: ERalpha-bla HEK293 viability, CellTiter-Glo luminescence, 18 h; series mostly up to 69.4 µM.
The target of test [4] is Estrogen receptor (Homo sapiens) (UniProt P03372). The experiment in a line: qHTS assay to identify small molecule agonists of the estrogen receptor alpha (ER-alpha) signaling pathway (AID 743075; calls by dose curve;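 also: HEK293 GripTite cells with ER-alpha and UAS-driven beta-lactamase reporter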). The note with it: HEK293 ER-alpha-UAS-bla, beta-lactamase FRET ratio, 18 h; series mostly up to 70.1 µM.
Test [5] has the same target. The experiment in a line: qHTS assay to identify small molecule agonists of the estrogen receptor alpha (ER-alpha) signaling pathway using the BG1 cell line (AID 743079). Also: nearly all actives have a fitted effect of over 20% in size. The note with it: BG1Luc4E2 cells, ERE-luciferase agonist, 22 h; series mostly up to 70.3 µM.
The nature of test [6]: qHTS assay to identify small molecule antagonists of the estrogen receptor alpha (ER-alpha) signaling pathway using the BG1 cell line (AID 743080; calls by dose curve;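 also: BG1 cells stimulated with 17beta-estradiol alongside compound; nearly all actives have a fitted effect of over 25% in size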; also: potency is read from the fitted curve at half-maximal effect). The note with it: BG1Luc4E2 ERE-luciferase antagonist mode, luminescence; series mostly up to 70.3 µM. An outline of the steps:
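Luminescence from a 4×ERE-luciferase reporter in BG1-Luc-4E2 cells served as read-out. Cells, pre-cultured 5 days in stripped-serum phenol-red-free medium, were exposed to compound with 17beta-estradiol co-stimulation for 21.5 h at 37 C.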

Test [7] is described as follows: qHTS assay to identify small molecule antagonists of the estrogen receptor alpha (ER-alpha) signaling pathway using the BG1 cell line - cell viability counter screen (AID 743081).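 Also: compound given together with 17beta-estradiol as the ER stimulus; nearly all actives have a fitted effect of over 45% in size.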 The note with it: BG1Luc4E2 viability, CellTiter-Fluor, 22 h; series mostly up to 70.3 µM.
For a further test, the target named is Aromatase (Homo sapiens) (UniProt P11511). The experiment in a line: qHTS assay to identify aromatase inhibitors (AID 743083). Also: nearly all actives have a fitted effect of over 55% in size. The note with it: MCF-7 aro ERE, testosterone-driven ERE luciferase, 24 h; series mostly up to 70.3 µM.
Test [8] is described as follows: qHTS assay to identify aromatase inhibitors - cell viability counter screen (AID 743084).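 Also: cells stimulated with testosterone during compound exposure; nearly all actives have a fitted effect of over 55% in size.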 The note with it: MCF-7 aro ERE viability, CellTiter-Fluor, 24 h; series mostly up to 70.3 µM.
For test [9], the target named is Aryl hydrocarbon receptor (Homo sapiens) (UniProt P35869). The test is described as follows: qHTS assay to identify small molecule that activate the aryl hydrocarbon receptor (AhR) signaling pathway (AID 743085). Also: nearly all actives have a fitted effect of over 15% in size. Also: potency is read from the fitted curve at half-maximal effect.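 As to activation: HG2L7.5c1 human HepG2 liver cells with stably integrated DRE-driven firefly reporter.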 The note with it: HepG2 AhR-luc (HG2L7.5c1), luciferase, 24 h; series mostly up to 70.3 µM. An outline of the steps:
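A multiplexed format paired cell viability (CellTiter-Fluor fluorescence) with AhR-dependent luciferase output (ONE-Glo luminescence) in the same wells of HepG2 DRE-luc cells after 24 h compound exposure at 37C.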

The target of test [10] is Peroxisome proliferator-activated receptor gamma (Homo sapiens) (UniProt P37231). The experiment in a line: qHTS assay to identify small molecule antagonists of the peroxisome proliferator-activated receptor gamma (PPARg) signaling pathway (AID 743191; calls by dose curve; also: nearly all actives have a fitted effect of over 30% in size; also: potency is read from the fitted curve at half-maximal effect). The note with it: HEK293H PPARg-UAS-bla, beta-lactamase ratio, antagonist, 17 h; series mostly up to 62.6 µM. An outline of the steps:
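GeneBLAzer PPARg UAS-bla HEK293H cells, 5 h post-plating, exposed to compounds 17 h at 37C. LiveBLAzer B/G FRET substrate added for 1 h at room temperature; beta-lactamase reporter read by fluorescence intensity.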

Test [11] in a line: qHTS assay to identify small molecule antagonists of the peroxisome proliferator-activated receptor gamma (PPARg) signaling pathway - cell viability counter screen (AID 743194). Also: nearly all actives have a fitted effect of over 55% in size. The note with it: PPARg-bla HEK293H viability, CellTiter-Glo luminescence, 17 h, co-treated with 50 nM rosiglitazone; series mostly up to 62.6 µM. An outline of the steps:
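Cytotoxicity counter screen in PPARg-bla HEK293H cells, same wells as reporter assay. Compounds plus 50 nM rosiglitazone (final) for 17 h at 37 C, then viability read by CellTiter-Glo luminescence.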

The nature of test [12]: qHTS assay for small molecule activators of the heat shock response signaling pathway - cell viability counter screen (AID 743209). Also: nearly all actives have a fitted effect of over 50% in size. The note with it: HSE-bla HeLa viability, CellTiter-Glo luminescence, 5 h; series mostly up to 62.6 µM. An outline of the steps:
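First, HSE-bla HeLa cells were seeded at 1500 cells/well and kept overnight at 37 C. Next, compounds were pinned in and incubated 5 h. After the FRET substrate step, CellTiter-Glo was added and luminescence read 30 min later.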

A short description of test [13]: qHTS assay to identify small molecule that activate the aryl hydrocarbon receptor (AhR) signaling pathway - cell viability counter screen (AID 743086).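 Also: HepG2 liver cells carrying the AhR DRE luciferase reporter; nearly all actives have a fitted effect of over 45% in size.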 The note with it: HepG2-AhR-luc viability, CellTiter-Fluor, 24 h; series mostly up to 70.3 µM. An outline of the steps:
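HepG2-AhR-luc (HG2L7.5c1) cells, 4000/well, treated 24 h at 37 C with compound; viability measured as CellTiter-Fluor fluorescence after 30 min in the same wells as the luciferase read.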

For test [14], the target named is Peroxisome proliferator-activated receptor gamma (Homo sapiens) (UniProt P37231). The test is described as follows: qHTS assay to identify small molecule agonists of the peroxisome proliferator-activated receptor gamma (PPARg) signaling pathway (AID 743094; active = well fitted activation curve with a large enough effect in the signal ratio in the repeat runs, not every such curve was filed as active; the % refers to the signal ratio). The note with it: HEK293H PPARg-UAS-bla, beta-lactamase FRET ratio, 17 h; series mostly up to 57 µM. An outline of the steps: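 Quantitative HTS agonist mode: stable HEK293H line with UAS-beta-lactamase reporter under PPARg control, 17 h compound exposure at 37C, fluorescence after 1 h FRET substrate loading at room temperature.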

Test [15] is described as follows: qHTS assay for small molecule agonists of the antioxidant response element (ARE) signaling pathway (AID 743202; active = well fitted activation curve with a large enough effect in the signal ratio in the repeat runs, not every such curve was filed as active; the % refers to the signal ratio; also: potency is read from the fitted curve at half-maximal effect). The note with it: HepG2 ARE-bla reporter, beta-lactamase FRET, 16 h; series mostly up to 73.3 µM. An outline of the steps: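 Agonist mode reporter screen: HepG2 cells with ARE-controlled beta-lactamase are incubated with test compounds for 16 h at 37 C, and beta-lactamase activity is measured as fluorescence of cleaved B/G FRET substrate.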

The nature of test [16]: qHTS assay for small molecule agonists of the antioxidant response element (ARE) signaling pathway - cell viability counter screen (AID 743203; calls by dose curve; also: nearly all actives have a fitted effect of over 55% in size). The note with it: ARE-bla HepG2 viability, CellTiter-Glo luminescence, 16 h; series mostly up to 73.3 µM. An outline of the steps: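 Seeded at 2,000 cells/well, ARE-bla HepG2 cells were incubated 5 hrs before compound addition. After 16 hrs of treatment at 37C with 5% CO2, CellTiter-Glo reagent was added and luminescence read 30 min later.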

Test [17] is described as follows: qHTS assay for small molecule activators of the heat shock response signaling pathway (AID 743210; active = well fitted activation curve with a large enough effect in the signal ratio in the repeat runs, with a control signal flat, not every such curve was filed as active; the % refers to the signal ratio). The note with it: HeLa HSE-bla reporter, beta-lactamase ratio, 5 h; series mostly up to 62.6 µM. An outline of the steps: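 Quantitative high-throughput format using an engineered HeLa line in which heat shock response elements drive beta-lactamase; after 5 h with compound, cells received a B/G FRET substrate and fluorescence was read.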

Records with an inconclusive call do not appear. The source made the active and inactive calls. Unless noted, calls follow the shape of the dose curve; as a rule, active = well fitted curve in the direction sought with a large enough effect in the repeat runs; inconclusive = weak or mixed curves; inactive = no such curve, though single readings can be large; an effect the other way counts as inactive or inconclusive.

Aromatase (Homo sapiens), sequence (P11511 whole entry, looked up): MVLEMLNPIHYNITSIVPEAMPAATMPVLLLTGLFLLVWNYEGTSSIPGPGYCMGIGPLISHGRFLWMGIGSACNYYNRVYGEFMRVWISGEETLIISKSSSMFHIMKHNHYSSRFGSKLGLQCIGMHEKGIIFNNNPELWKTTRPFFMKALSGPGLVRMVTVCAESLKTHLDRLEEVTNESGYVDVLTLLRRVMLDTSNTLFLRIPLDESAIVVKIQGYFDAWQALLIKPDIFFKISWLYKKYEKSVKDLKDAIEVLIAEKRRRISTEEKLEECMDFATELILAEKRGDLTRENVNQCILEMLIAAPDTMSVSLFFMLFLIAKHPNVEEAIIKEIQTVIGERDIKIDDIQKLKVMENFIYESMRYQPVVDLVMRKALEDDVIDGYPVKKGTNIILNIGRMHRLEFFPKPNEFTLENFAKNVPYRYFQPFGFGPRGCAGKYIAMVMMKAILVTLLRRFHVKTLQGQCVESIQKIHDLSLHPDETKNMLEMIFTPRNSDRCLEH
Aryl hydrocarbon receptor (Homo sapiens), sequence (P35869 whole entry, looked up): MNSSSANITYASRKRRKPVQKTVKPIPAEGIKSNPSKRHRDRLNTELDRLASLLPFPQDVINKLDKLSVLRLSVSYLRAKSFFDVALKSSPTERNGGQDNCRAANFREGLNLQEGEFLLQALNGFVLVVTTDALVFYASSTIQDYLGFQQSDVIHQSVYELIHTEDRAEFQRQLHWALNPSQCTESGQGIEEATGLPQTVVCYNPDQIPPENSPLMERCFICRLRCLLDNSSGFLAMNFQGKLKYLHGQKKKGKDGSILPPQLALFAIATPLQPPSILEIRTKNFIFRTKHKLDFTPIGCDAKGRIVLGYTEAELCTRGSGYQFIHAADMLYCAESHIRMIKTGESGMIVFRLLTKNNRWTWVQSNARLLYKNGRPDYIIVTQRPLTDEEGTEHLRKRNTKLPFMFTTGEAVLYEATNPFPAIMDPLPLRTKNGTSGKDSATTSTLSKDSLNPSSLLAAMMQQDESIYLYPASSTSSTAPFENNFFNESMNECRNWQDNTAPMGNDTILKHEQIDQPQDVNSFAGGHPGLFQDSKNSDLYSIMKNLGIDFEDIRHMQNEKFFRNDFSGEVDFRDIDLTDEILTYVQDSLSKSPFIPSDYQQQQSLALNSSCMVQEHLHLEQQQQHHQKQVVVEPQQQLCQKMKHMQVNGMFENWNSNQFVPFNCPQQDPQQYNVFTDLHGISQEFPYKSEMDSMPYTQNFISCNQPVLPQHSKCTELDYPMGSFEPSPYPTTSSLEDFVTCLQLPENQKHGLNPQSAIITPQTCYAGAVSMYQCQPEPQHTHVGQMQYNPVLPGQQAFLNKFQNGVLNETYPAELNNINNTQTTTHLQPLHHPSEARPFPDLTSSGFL
Peroxisome proliferator-activated receptor gamma (Homo sapiens), sequence (P37231 whole entry, looked up): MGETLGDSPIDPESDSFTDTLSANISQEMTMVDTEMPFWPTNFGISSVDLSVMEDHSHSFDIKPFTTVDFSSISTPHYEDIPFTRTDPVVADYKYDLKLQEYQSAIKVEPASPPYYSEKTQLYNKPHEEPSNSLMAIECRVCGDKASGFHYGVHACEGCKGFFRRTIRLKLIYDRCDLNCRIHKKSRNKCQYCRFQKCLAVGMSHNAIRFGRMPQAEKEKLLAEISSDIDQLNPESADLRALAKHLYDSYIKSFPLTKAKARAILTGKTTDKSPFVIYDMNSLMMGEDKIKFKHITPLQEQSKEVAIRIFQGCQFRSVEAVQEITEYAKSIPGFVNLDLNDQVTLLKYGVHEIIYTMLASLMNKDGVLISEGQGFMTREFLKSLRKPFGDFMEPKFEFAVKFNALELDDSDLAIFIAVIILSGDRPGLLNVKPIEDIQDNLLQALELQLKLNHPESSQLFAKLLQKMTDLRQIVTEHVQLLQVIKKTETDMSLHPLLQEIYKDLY
Estrogen receptor (Homo sapiens), sequence (P03372 whole entry, looked up): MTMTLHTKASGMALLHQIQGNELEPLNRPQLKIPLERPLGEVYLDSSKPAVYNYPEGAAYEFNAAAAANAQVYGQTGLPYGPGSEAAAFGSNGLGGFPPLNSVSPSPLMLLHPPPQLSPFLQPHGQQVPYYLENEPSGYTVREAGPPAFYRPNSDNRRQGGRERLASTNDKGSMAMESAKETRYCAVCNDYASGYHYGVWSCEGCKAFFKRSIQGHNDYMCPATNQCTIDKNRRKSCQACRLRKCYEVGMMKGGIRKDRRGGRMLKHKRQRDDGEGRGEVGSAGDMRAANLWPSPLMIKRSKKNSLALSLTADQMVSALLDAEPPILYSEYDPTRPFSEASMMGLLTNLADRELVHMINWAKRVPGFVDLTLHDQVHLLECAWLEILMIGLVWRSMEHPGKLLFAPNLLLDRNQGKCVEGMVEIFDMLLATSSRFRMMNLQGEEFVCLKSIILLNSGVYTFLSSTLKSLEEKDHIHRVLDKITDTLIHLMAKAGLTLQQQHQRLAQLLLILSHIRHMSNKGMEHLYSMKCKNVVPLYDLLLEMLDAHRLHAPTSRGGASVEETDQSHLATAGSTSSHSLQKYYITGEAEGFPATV

Take `COc1cccc([C@H](O)C2CCN(CCc3ccc(F)cc3)CC2)c1OC`: the molecule was called inactive in test [1], in [3] and in test [12]. Moreover, the Potency result (in test [2]; in test [4]; in [5]; in test [6]; in [7]; with Aromatase (Homo sapiens)) was “inactive” throughout. The Potency entry in test [8], in test [9], in [10] and in test [11] was “inactive” in each case.
As to `CC1(C)CC(=O)CC(C)(C)N1`, the molecule was classed as inactive in test [1], in test [3] and in [17]. The Potency entry (in test [4]; in test [5]; in test [6]; in test [7]; with Aromatase (Homo sapiens); in test [8]) was “inactive” each time. In addition, the Potency result in [9], in [13], in test [14], in test [10], in test [15] and in test [16] was “inactive” each time.
As for `O=C(c1ccco1)N1CCNCC1`, the Potency result in [11], in test [15] and in test [16] was “inactive” in each case. The outcome in test [12] was inactive.
With `COc1ccc(/C(C)=C/C(=O)O)c(OC)c1`, the Potency entry in test [11] and in [16] was “inactive” each time. For the same molecule, the molecule was called inactive in test [12] and in test [17].
As to `CC1=C(C)C(=O)C(CCCCC#CCCCC#CCO)=C(C)C1=O`, the Potency entry in test [4], in test [7], in test [8], in test [13], in [14] and in test [11] was “inactive” in each case. Further, the Potency result in test [16] was “inactive”. Also, the Potency in [6] was 15 µM (active); in test [9], 11.9 µM (active); in test [10] it was 29.8 µM (active); in test [15], 23.7 µM (active).
For the molecule `COc1ccnc2c1CCCCC2S(=O)c1nc2ccccc2[nH]1` (stereo not given), the Potency result in test [11] and in [16] was “inactive” throughout. The Potency in [15] was 3.35 µM (active). In [12], the call was inactive.
Regarding `O=C(C1CCCCC1)N1CC(=O)N2CCCc3ccccc3C2C1` (stereo not given), the Potency result in test [11] and in test [16] was “inactive” throughout. Also, in [17], the outcome was inactive.
Turning to `CCC(C(=O)O)c1ccc(N2Cc3ccccc3C2=O)cc1` (stereo not given), the Potency result in test [10], in test [11] and in test [16] was “inactive” throughout. The outcome in test [12] and in [17] was inactive.
For `CCN(CC)CC(=O)OCC(=O)[C@@]1(O)CC[C@H]2[C@@H]3CCC4=CC(=O)CC[C@]4(C)[C@H]3[C@@H](O)C[C@@]21C`, the Potency result in [11], in test [15] and in test [16] was “inactive” throughout. Moreover, the molecule was classed as inactive in [12] and in test [17].
As to `Cc1cc(C)c(C)c(O)c1`, the result in test [1], in [3], in test [12] and in [17] was inactive. The Potency entry (in test [4]; in test [5]; in test [6]; in test [7]; with Aromatase (Homo sapiens); in [8]) was “inactive” each time. Further, the Potency entry in test [9], in test [13], in test [14], in [10] and in test [11] was “inactive” throughout.
Regarding `COc1cc(C)c(Cc2cnc(N)nc2N)cc1OC`, the Potency entry (in test [2]; in [4]; in test [5]; in test [6]; in [7]; with Aromatase (Homo sapiens)) was “inactive” each time. Also, the Potency result in test [8], in [9], in test [13], in test [14], in test [11] and in test [15] was “inactive” throughout. The result in test [3], in test [12] and in test [17] was inactive.
As for `CCc1c(C)[nH]c2c1C(=O)C(CN1CCOCC1)CC2` (stereo not given), the call in test [1] and in test [3] was inactive. Moreover, the Potency result in [7], in [13], in test [11] and in test [15] was “inactive” in each case.
